# Experimental data reported in publication PMC11006913.
# Residue numbers refer to the chain shown, from its start.
# What was measured:
# Test in all cases: PBM; 200 nM protein, PBS
# Conditions in all cases: dsDNA, one strand shown
# HOXB4 [1] = target: HOXB4 (Homo sapiens, UniProt P17483 148-234)
# HOXB4 [2] = target: HOXB4 (Homo sapiens, UniProt P17483 148-234, V174I)
# PAX4 [3] = target: T1, PAX4 (Homo sapiens, UniProt O43316 9-242, F177V)
# T1 sequence: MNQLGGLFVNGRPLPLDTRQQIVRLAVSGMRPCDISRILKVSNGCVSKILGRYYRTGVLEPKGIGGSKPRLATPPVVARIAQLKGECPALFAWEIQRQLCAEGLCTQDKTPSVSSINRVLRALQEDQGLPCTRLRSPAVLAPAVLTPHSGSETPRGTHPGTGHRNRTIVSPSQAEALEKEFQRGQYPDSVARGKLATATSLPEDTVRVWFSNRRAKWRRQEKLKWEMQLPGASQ
# PAX4 [4] = target: T2, PAX4 (Homo sapiens, UniProt O43316 9-242, F177Y)
# T2 sequence: T1 sequence with V169Y
# SHOX [5] = target: SHOX (Homo sapiens, UniProt O15266 103-189)
# HOXD13 = HOXD13 (Homo sapiens, UniProt P35453 263-343, T313R)
# ALX3 = ALX3 (Homo sapiens, UniProt O95076 139-225, N203S)
# PROP1 [6] = target: PROP1 (Homo sapiens, UniProt O75360 56-141)
# PROP1 [7] = target: PROP1 (Homo sapiens, UniProt O75360 56-141, R99H)
# PROP1 [8] = target: PROP1 (Homo sapiens, UniProt O75360 56-141, F88S)
# NKX2-6 [9] = target: T3, NKX2-6 (Homo sapiens, UniProt A6NCS4 118-204)
# T3 sequence: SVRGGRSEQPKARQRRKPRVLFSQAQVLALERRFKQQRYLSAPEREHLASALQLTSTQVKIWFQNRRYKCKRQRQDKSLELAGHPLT
# NKX2-6 [10] = target: T4, NKX2-6 (Homo sapiens, UniProt A6NCS4 118-204, F151L)
# T4 sequence: T3 sequence with F34L
# HOXA4 [11] = target: HOXA4 (Homo sapiens, UniProt Q00056 201-287, W262R)
# HOXA4 [12] = target: HOXA4 (Homo sapiens, UniProt Q00056 201-287, R217L)
# SHOX [13] = target: SHOX (Homo sapiens, UniProt O15266 103-189, R173C)
# HOXA4 [14] = target: HOXA4 (Homo sapiens, UniProt Q00056 201-287)
# HOXA4 [15] = target: HOXA4 (Homo sapiens, UniProt Q00056 201-287, W262F)
# Chain of HOXA4 (Homo sapiens, UniProt Q00056 201-287, W262F) (Q00056 201-287 W262F): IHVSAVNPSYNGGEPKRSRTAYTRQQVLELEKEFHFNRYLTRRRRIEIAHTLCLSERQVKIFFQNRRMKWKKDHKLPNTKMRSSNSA
# Chain of SHOX (Homo sapiens, UniProt O15266 103-189) (O15266 103-189): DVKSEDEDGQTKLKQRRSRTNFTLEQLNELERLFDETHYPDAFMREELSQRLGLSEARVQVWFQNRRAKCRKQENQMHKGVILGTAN
# Chain of HOXB4 (Homo sapiens, UniProt P17483 148-234, V174I) (P17483 148-234 V174I): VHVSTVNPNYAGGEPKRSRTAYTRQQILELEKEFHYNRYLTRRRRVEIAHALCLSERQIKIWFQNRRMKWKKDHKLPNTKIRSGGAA
# Chain of PROP1 (Homo sapiens, UniProt O75360 56-141, R99H) (O75360 56-141 R99H): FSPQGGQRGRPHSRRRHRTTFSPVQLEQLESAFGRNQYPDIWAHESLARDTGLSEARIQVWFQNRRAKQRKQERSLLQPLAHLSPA
# Chain of PROP1 (Homo sapiens, UniProt O75360 56-141, F88S) (O75360 56-141 F88S): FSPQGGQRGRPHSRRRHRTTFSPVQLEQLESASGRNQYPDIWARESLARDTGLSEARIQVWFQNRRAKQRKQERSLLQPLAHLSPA
# Chain of HOXB4 (Homo sapiens, UniProt P17483 148-234) (P17483 148-234): as the sequence (P17483 148-234 V174I) above, with I27V counted along it
# Chain of PROP1 (Homo sapiens, UniProt O75360 56-141) (O75360 56-141): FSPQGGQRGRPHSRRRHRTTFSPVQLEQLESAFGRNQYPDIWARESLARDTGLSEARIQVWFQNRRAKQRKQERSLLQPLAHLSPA
# Chain of HOXA4 (Homo sapiens, UniProt Q00056 201-287, W262R) (Q00056 201-287 W262R): as the sequence (Q00056 201-287 W262F) above, with F62R counted along it
# Chain of ALX3 (O95076 139-225 N203S): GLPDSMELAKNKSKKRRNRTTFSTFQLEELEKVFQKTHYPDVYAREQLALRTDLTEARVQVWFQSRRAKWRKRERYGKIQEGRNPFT
# Chain of HOXD13 (P35453 263-343 T313R): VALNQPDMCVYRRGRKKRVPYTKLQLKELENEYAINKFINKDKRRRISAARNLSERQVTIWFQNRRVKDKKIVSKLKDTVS
# Chain of HOXA4 (Homo sapiens, UniProt Q00056 201-287, R217L) (Q00056 201-287 R217L): as the sequence (Q00056 201-287 W262F) above, with R17L, F62W counted along it
# Chain of SHOX (Homo sapiens, UniProt O15266 103-189, R173C) (O15266 103-189 R173C): as the sequence (O15266 103-189) above, with R71C counted along it
# Chain of HOXA4 (Homo sapiens, UniProt Q00056 201-287) (Q00056 201-287): as the sequence (Q00056 201-287 W262F) above, with F62W counted along it
sequence,measurement,setting,value
GATTATTA,binding signal,HOXB4 [1],"12.9 upbm affinity estimate (log intensity, higher = more binding, comparable within an allelic series)"
same,binding signal,HOXB4 [2],"13.5 upbm affinity estimate (log intensity, higher = more binding, comparable within an allelic series)"
same,binding signal,PAX4 [3],"10.6 upbm affinity estimate (log intensity, higher = more binding, comparable within an allelic series)"
same,binding signal,PAX4 [4],"11 upbm affinity estimate (log intensity, higher = more binding, comparable within an allelic series)"
TAAATGGA,binding signal,SHOX [5],"8.78 upbm affinity estimate (log intensity, higher = more binding, comparable within an allelic series)"
GAATTACA,binding signal,SHOX [5],"9.41 upbm affinity estimate (log intensity, higher = more binding, comparable within an allelic series)"
AATATAAA,binding signal,HOXB4 [1],"10.6 upbm affinity estimate (log intensity, higher = more binding, comparable within an allelic series)"
same,binding signal,HOXB4 [2],"10.7 upbm affinity estimate (log intensity, higher = more binding, comparable within an allelic series)"
same,binding signal,HOXD13,"10.7 upbm affinity estimate (log intensity, higher = more binding, comparable within an allelic series)"
CATTTTCC,binding signal,SHOX [5],"8.3 upbm affinity estimate (log intensity, higher = more binding, comparable within an allelic series)"
AATTTCGA,binding signal,SHOX [5],"8.68 upbm affinity estimate (log intensity, higher = more binding, comparable within an allelic series)"
ATTACTTA,binding signal,HOXB4 [1],"12.1 upbm affinity estimate (log intensity, higher = more binding, comparable within an allelic series)"
same,binding signal,HOXB4 [2],"12.5 upbm affinity estimate (log intensity, higher = more binding, comparable within an allelic series)"
same,binding signal,ALX3,"8.71 upbm affinity estimate (log intensity, higher = more binding, comparable within an allelic series)"
GAACTAAA,binding signal,SHOX [5],"8.27 upbm affinity estimate (log intensity, higher = more binding, comparable within an allelic series)"
GTGCTTAA,binding signal,SHOX [5],"9.04 upbm affinity estimate (log intensity, higher = more binding, comparable within an allelic series)"
GATTGAGA,binding signal,SHOX [5],"8.1 upbm affinity estimate (log intensity, higher = more binding, comparable within an allelic series)"
AAGCTCTC,binding signal,HOXB4 [1],"7.48 upbm affinity estimate (log intensity, higher = more binding, comparable within an allelic series)"
same,binding signal,HOXB4 [2],"7.53 upbm affinity estimate (log intensity, higher = more binding, comparable within an allelic series)"
same,binding signal,PROP1 [6],"6.71 upbm affinity estimate (log intensity, higher = more binding, comparable within an allelic series)"
same,binding signal,PROP1 [7],"6.64 upbm affinity estimate (log intensity, higher = more binding, comparable within an allelic series)"
same,binding signal,PROP1 [8],"6.84 upbm affinity estimate (log intensity, higher = more binding, comparable within an allelic series)"
AATCGTGT,binding signal,SHOX [5],"8.39 upbm affinity estimate (log intensity, higher = more binding, comparable within an allelic series)"
CATATGGG,binding signal,SHOX [5],"7.77 upbm affinity estimate (log intensity, higher = more binding, comparable within an allelic series)"
ATTGCTAC,binding signal,SHOX [5],"8.23 upbm affinity estimate (log intensity, higher = more binding, comparable within an allelic series)"
AATGGTAC,binding signal,SHOX [5],"8.43 upbm affinity estimate (log intensity, higher = more binding, comparable within an allelic series)"
GGATTCCC,binding signal,HOXB4 [1],"7.58 upbm affinity estimate (log intensity, higher = more binding, comparable within an allelic series)"
same,binding signal,HOXB4 [2],"7.52 upbm affinity estimate (log intensity, higher = more binding, comparable within an allelic series)"
same,binding signal,PROP1 [6],"6.63 upbm affinity estimate (log intensity, higher = more binding, comparable within an allelic series)"
same,binding signal,PROP1 [7],"6.7 upbm affinity estimate (log intensity, higher = more binding, comparable within an allelic series)"
same,binding signal,PROP1 [8],"6.49 upbm affinity estimate (log intensity, higher = more binding, comparable within an allelic series)"
CCCGAGCC,binding signal,HOXB4 [1],"7.67 upbm affinity estimate (log intensity, higher = more binding, comparable within an allelic series)"
same,binding signal,HOXB4 [2],"7.83 upbm affinity estimate (log intensity, higher = more binding, comparable within an allelic series)"
same,binding signal,NKX2-6 [9],"9.42 upbm affinity estimate (log intensity, higher = more binding, comparable within an allelic series)"
same,binding signal,NKX2-6 [10],"9.3 upbm affinity estimate (log intensity, higher = more binding, comparable within an allelic series)"
CAGTGTGC,binding signal,HOXB4 [1],"7.61 upbm affinity estimate (log intensity, higher = more binding, comparable within an allelic series)"
same,binding signal,HOXB4 [2],"7.69 upbm affinity estimate (log intensity, higher = more binding, comparable within an allelic series)"
same,binding signal,PROP1 [6],"6.79 upbm affinity estimate (log intensity, higher = more binding, comparable within an allelic series)"
same,binding signal,PROP1 [7],"6.58 upbm affinity estimate (log intensity, higher = more binding, comparable within an allelic series)"
same,binding signal,PROP1 [8],"6.78 upbm affinity estimate (log intensity, higher = more binding, comparable within an allelic series)"
ATTAAAGC,binding signal,HOXB4 [1],"11.7 upbm affinity estimate (log intensity, higher = more binding, comparable within an allelic series)"
same,binding signal,HOXB4 [2],"11.9 upbm affinity estimate (log intensity, higher = more binding, comparable within an allelic series)"
same,binding signal,NKX2-6 [9],"11.1 upbm affinity estimate (log intensity, higher = more binding, comparable within an allelic series)"
AATCGGTA,binding signal,SHOX [5],"8.66 upbm affinity estimate (log intensity, higher = more binding, comparable within an allelic series)"
GCATTAAA,binding signal,SHOX [5],"8.99 upbm affinity estimate (log intensity, higher = more binding, comparable within an allelic series)"
ATATAGAG,binding signal,SHOX [5],"8.28 upbm affinity estimate (log intensity, higher = more binding, comparable within an allelic series)"
ACTGTTAA,binding signal,SHOX [5],"8.56 upbm affinity estimate (log intensity, higher = more binding, comparable within an allelic series)"
AGTAAACG,binding signal,SHOX [5],"8.05 upbm affinity estimate (log intensity, higher = more binding, comparable within an allelic series)"
CGAGCGCC,binding signal,SHOX [5],"7.01 upbm affinity estimate (log intensity, higher = more binding, comparable within an allelic series)"
same,binding signal,HOXA4 [11],"9.78 upbm affinity estimate (log intensity, higher = more binding, comparable within an allelic series)"
same,binding signal,HOXA4 [12],"9.82 upbm affinity estimate (log intensity, higher = more binding, comparable within an allelic series)"
same,binding signal,SHOX [13],"7.09 upbm affinity estimate (log intensity, higher = more binding, comparable within an allelic series)"
same,binding signal,HOXA4 [14],"9.8 upbm affinity estimate (log intensity, higher = more binding, comparable within an allelic series)"
same,binding signal,HOXA4 [15],"9.91 upbm affinity estimate (log intensity, higher = more binding, comparable within an allelic series)"
